Data published in PubChem BioAssay AID485344 (National Center for Advancing Translational Sciences (NCATS), 2010).
Screen size: about 340,000 compounds; about 6,900 (2%) were called active. The full list was thinned out, with actives kept by preference. Unmarked numbers belong to inactive results. Cut-off read from the data, not from the text of the source: active = inhibition above about 30%; inactive = below that, where a call was filed.

Biological target: D(2) dopamine receptor (Homo sapiens) (UniProt P14416)
Sequence (P14416 whole entry, looked up): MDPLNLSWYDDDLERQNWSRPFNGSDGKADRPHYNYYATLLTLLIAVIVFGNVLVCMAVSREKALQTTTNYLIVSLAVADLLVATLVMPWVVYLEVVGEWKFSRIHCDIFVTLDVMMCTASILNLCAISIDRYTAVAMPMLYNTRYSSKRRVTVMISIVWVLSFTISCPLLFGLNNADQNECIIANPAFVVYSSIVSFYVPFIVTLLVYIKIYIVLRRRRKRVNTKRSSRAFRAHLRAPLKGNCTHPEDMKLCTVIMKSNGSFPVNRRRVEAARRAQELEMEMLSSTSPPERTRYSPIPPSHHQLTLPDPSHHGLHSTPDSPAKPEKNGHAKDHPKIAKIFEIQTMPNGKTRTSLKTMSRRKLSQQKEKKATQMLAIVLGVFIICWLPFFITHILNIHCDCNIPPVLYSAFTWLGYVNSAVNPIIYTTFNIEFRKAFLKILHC
Experiment: HTS Assay for Allosteric Antagonists of the Human D2 Dopamine Receptor: Primary Screen for Antagonists; note: 0% is about no effect
Conditions: HEK293 TREx D2 cells, calcium flux, dopamine EC80; at 10 µM; stronger effect = higher value
In short: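 Antagonism is scored as inhibition of an EC80 dopamine-evoked calcium signal in a force-coupled, tetracycline-inducible HEK293 T-REx D2 line, with compound present 180 s before agonist.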

| Compound | inhibition |
| --- | --- |
| O=C(Cc1cccs1)N(CC1CCCO1)C1(C(=O)NC2CCCCC2)CCCCC1 (stereo unspecified) | 34% (active) |
| Cc1sc2nc(CSCC(=O)NC3CCCCC3)[nH]c(=O)c2c1C | 7.49% |
| COc1ccc(C(=O)OCC(=O)c2cc(C)n(CC3CCCO3)c2C)cc1[N+](=O)[O-] (stereo unspecified) | -5.34% |
| COc1ccc(NC(=O)c2sccc2SCC#N)cc1 | 31.6% (active) |
| CCOCCCNCc1ccc(OCc2ccc(F)cc2)c(OC)c1 | 2.04% |
| CC(C)CN(C(=O)c1ccc2c(c1)OCO2)C1CCS(=O)(=O)C1 (stereo unspecified) | -6.59% |
| COc1ccc(-c2c(-c3cc(OC)cc(OC)c3)n(C)c3ccc(-c4ccn[nH]4)cc23)cc1 | -12.7% |
| CCOC(=O)c1ccccc1NC(=O)COC(=O)C(Cc1c[nH]c2ccccc12)NC(C)=O (stereo unspecified) | -6.93% |
| CCOC(=O)c1cc(C)nc(S(C)(=O)=O)c1C#N | 5.94% |
| COc1ccc(C(=O)NCCc2ccc(S(N)(=O)=O)cc2)cc1OC | 14% |
| O=S(=O)(NCCc1ccccn1)c1cc(Cl)cc(Cl)c1O | 0.268% |
| CN(CCOc1ccccc1)C(=O)c1cc(-c2ccco2)nc2ccccc12 | 3.66% |
| O=C(c1ccccc1)c1ccc2nc(N3CCCCC3)c3nncn3c2c1 | -2.11% |
| O=C(CCNS(=O)(=O)c1ccccc1C(F)(F)F)Nc1ccncc1 | -6.21% |
| CC(C(=O)N1CCc2ccccc21)N(C)CC(=O)Nc1ccc(F)cc1 (stereo unspecified) | 17.3% |
| O=C(CCCCCn1c(=O)[nH]c2ccccc2c1=O)NCCc1c[nH]c2ccccc12 | 39.1% (active) |
| CCC(=O)c1cc(F)ccc1OCC(=O)Nc1ccc2c(c1)OCCO2 | -15.9% |
| O=C(c1ccc(Br)o1)N1CCN(CCOc2ccccc2)CC1 | 86.3% (active) |
| CC(=O)Nc1ccc(NC(=O)CCN2C(=O)C3CC=CCC3C2=O)cc1 (stereo unspecified) | 16.4% |

| Compound | inhibition |
| --- | --- |
| O=C(NCC(c1ccco1)N1CCc2ccccc21)c1cccc(F)c1 (stereo unspecified) | 5.81% |
| Cc1ccc(NC(=O)Cn2c(C)csc2=O)cc1 | -14.9% |
| OCCNCCCCOc1ccccc1F | 4.36% |
| O=C(COC(=O)C1CCCCC1)Nc1ccc([N+](=O)[O-])cc1 | 35.3% (active) |
| Cc1cccc(C(=O)NNC(=O)CSc2nnc(C(C)C)n2C)c1 | 41.8% (active) |
| O=C(c1c(F)cccc1F)N1CCN(S(=O)(=O)c2ccc3c(c2)OCCO3)CC1 | 8.79% |
| Cc1cc(NC(=O)Nc2ccccc2)n(-c2ccccc2)n1 | 31.4% (active) |
| Cc1nn(-c2ccccc2)c(Cl)c1C(=O)Nc1ccccc1 | -28.3% |
| O=C(OCC(=O)N1CCCCCC1)c1cnc(Cl)c(Cl)c1 | -0.916% |
| Cc1ccc2nnn(Cc3cccc(C(C)(C)C)c3O)c2c1 | 6.04% |
| COc1ccc(C(=O)OCC(=O)NCCCc2ccccc2)cc1OC | 7.85% |
| O=C(COC(=O)CNC(=O)c1ccco1)Nc1ccc(F)cc1 | -3.88% |
| CCCc1nnc(NC(=O)c2cc(OC)cc(OC)c2)s1 | -9.73% |
| OCC[C@H]1C[C@@H](O)[C@H](O)[C@]2(OCCCc3ccccc32)O1 | 5.04% |
| O=C(NC1CCN(Cc2ccccc2)CC1)c1ccc(Oc2cc(Cl)cc(Cl)c2)o1 | 26.7% |
| C#CCOCCOCCOCCNc1nc(N2CCN(C(=O)CCCCCCCCCCNC(=O)[C@H]([C@@H](C)CC)n3cc(CCCCN=C(N)N)nn3)CC2)nc(N2CCN(C(=O)CCCCCCCCCCNC(=O)[C@H](CO)n3cc(CCCSC)nn3)CC2)n1 | 1.17% |
| Cc1ccc(CC(=O)N(C)CC(=O)N(CC(C)C)c2c(N)n(CC(C)C)c(=O)[nH]c2=O)cc1C | 15% |
| OCC1(Cc2ccccc2)CCN(Cc2cc3ccccc3o2)CC1 | 94.6% (active) |
| CCCn1c(N)c(C(=O)CSc2nnc3n2CCCCC3)c(=O)[nH]c1=O | 3.63% |

| Compound | inhibition |
| --- | --- |
| COc1ccc(NC(=O)c2cn(-c3ccccc3)nc2SC)cc1 | 60.7% (active) |
| CCN(CC)c1ccc(NC(=O)CN2C(=O)NC3(CCc4ccccc43)C2=O)cc1 (stereo unspecified) | 2.26% |
| NC(=O)CSc1c[nH]c2ccccc12 | -9.76% |
| Cc1ccnc(NC(=O)C(C)N2C(=O)c3ccccc3C2=O)c1 (stereo unspecified) | -8.26% |
| CCCCn1c(N)c(N(CCC(C)C)C(=O)COC(=O)c2ccc(CC)cc2)c(=O)[nH]c1=O | -24% |
| O=C(Nn1cnc2ccccc2c1=O)c1ccc([N+](=O)[O-])cc1Cl | -1.86% |
| O=C(NCCCn1ccnc1)c1cc(-c2ccccc2)on1 | 7.61% |
| C=CCN1C(=O)c2ccc(C(=O)N3CCC(C(=O)OCC)CC3)cc2C1=O | 2.03% |
| COC(=O)c1ccc(CSc2ccccc2C)o1 | 34.1% (active) |
| CN1C(C(=O)NCC2CC2)CC2Cn3c(nc4ccccc43)C21 (stereo unspecified) | 6.56% |
| COc1ccccc1/C=C/C(=O)OCC(=O)NC1CCCCCC1 | -12.9% |
| O=C(O)c1cc(S(=O)(=O)Nc2ccc3cn[nH]c3c2)ccc1Br | -28.4% |
| O=C(CCS(=O)(=O)c1cccc2nsnc12)N1CCN(c2ccccc2F)CC1 | -8.03% |
| CCOC(=O)C1=C(c2ccc(OC)cc2)C(=O)c2ccccc2C1=O | -4.28% |
| Cc1n[nH]c(=O)c2c(NC(=O)CSc3cc(Cl)ccc3Cl)oc(C)c12 | 10% |
| Cc1ccc(C(=O)OCC(=O)NCc2cc(C)c(O)c(C)c2)cc1S(=O)(=O)N1CCCCC1 | 14.2% |
| COCCCNC(=O)C1CC(=O)N(c2ccc(C)cc2)C1 (stereo unspecified) | -5.47% |
| COc1ccc(C2CC(c3cccs3)=NN2C(=O)CSc2nncs2)cc1OC (stereo unspecified) | -4.05% |
